Potency data for 40 compounds are collected here from PubChem BioAssay AID2561 (National Center for Advancing Translational Sciences (NCATS), 2010).

Each structure is given as a SMILES string. Inconclusive results are not listed. Entries that show only a call come without a potency. Active and inactive are the calls of the source. The call rests on the fitted dose curve; in most records, active means well fitted inhibition curve with a large enough effect; inconclusive means small, poorly fitted or top-dose-only effect, or effect the other way; inactive means flat fitted curve, though single readings scatter.
Potency means the concentration at half of the fitted maximal effect.

Sequence of Pyruvate kinase (Leishmania mexicana) (Q27686 whole entry, looked up): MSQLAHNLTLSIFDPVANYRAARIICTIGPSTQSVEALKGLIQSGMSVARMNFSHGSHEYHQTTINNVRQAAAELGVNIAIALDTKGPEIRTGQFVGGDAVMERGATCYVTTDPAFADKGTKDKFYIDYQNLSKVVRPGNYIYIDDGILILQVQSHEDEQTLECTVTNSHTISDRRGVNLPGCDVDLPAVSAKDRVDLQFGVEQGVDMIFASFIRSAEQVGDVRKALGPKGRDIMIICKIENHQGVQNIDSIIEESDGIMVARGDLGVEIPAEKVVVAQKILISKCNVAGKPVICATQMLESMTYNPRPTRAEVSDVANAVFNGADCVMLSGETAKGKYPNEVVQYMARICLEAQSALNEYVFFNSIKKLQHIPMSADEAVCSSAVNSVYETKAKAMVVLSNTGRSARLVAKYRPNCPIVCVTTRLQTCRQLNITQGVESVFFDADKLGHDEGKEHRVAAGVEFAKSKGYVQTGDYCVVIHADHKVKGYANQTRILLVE

For the assay, the target named is Pyruvate kinase (Leishmania mexicana) (UniProt Q27686). Description: Confirmation Assay for Inhibitors of Leishmania Mexicana Pyruvate Kinase (LmPK): for Probe SAR. Particulars: purified LmPK, ATP generation, Kinase-Glo luminescence; series mostly up to 57.5 µM. The text has this:
NIH Chemical Genomics Center [NCGC] Malcolm Walkinshaw, Hugh Morgan, Linda Gilmore University of Edinburgh, UK MLPCN Grant: 1 R03 MH085697-01 NCGC Assay Overview: Pyruvate kinase (L. Mexicana) (LmPK) enzyme was supplied as a highly purified (>95% pure) sulphate-free preparation from University of Edinburgh, UK and assayed for its ability to generate ATP from ADP using phosphoenolpyruvate (PEP) as a substrate. ATP generation was detected in a coupled reaction by luciferase-mediated luminescence, an ATP-dependent process. Pyruvate kinase substrates, PEP and ADP, were present in the assay at Km and approximately 10-fold below Km respectively. The enzyme was assayed at an intermediate level of activity to screen for both inhibitors and activators.
NCGC Assay Protocol Summary: Three uL of enzyme mix (kept on ice) in assay buffer (50 mM Imidazole pH7.2, 50 mM KCl, 7 mM MgCl2, 0.01% Tween 20, 0.05% BSA) containing PEP (0.5 mM final concentration) and LmPK (0.1 nM final concentration) was dispensed into white solid bottom 1,536 well microtiter plates. 23 nL of compound were delivered by a pin tool and 1 uL of ADP mix in assay buffer (r.t; 0.1 mM final ADP concentration) was added. Plates were incubated at room temperature for 1 hour. Two uL of detection mix (Kinase-Glo, Promega; at 4 degree Celsius protected from light) was added and luminescence read by a ViewLux (Perkin Elmer) at 1 second exposure/plate. Data were normalized to the uninhibited and AC100 inhibition (no enzyme). To monitor activation, the first column contained a five-fold concentration of LmPK (0.5 nM).
A general note: Kinase-Glo reads ATP consumption through a luciferase reaction.
Take `Cc1ccc(NS(=O)(=O)c2ccc3c(c2)CCC(C)(C)O3)cc1C`: the Potency result was “inactive”.

On to `O=S1(=O)N=C(Oc2cccc3ccccc23)c2ccccc21`, for which the Potency is 4.11 µM (active). Then `CCOc1ccc2c(c1)C(=O)C(c1cc(=O)c3ccccc3[nH]1)C2=O` (stereo not given), with “inactive”; and `Cc1ccc(NS(=O)(=O)c2ccc3c(c2)CC(=O)N3C)cc1C`, with “inactive”; and `Cc1ccccc1OC1=NS(=O)(=O)c2ccccc21`, with 4.43 µM (active). For the compound `O=C1CCc2cc(S(=O)(=O)Nc3cccc(F)c3)ccc2N1`, the Potency result was “inactive”. On to `O=C1c2ccccc2C(=O)N1c1noc2ccccc12`, for which the Potency result is “inactive”. On to `N#Cc1cccnc1SC1=NS(=O)(=O)c2ccccc21`, for which the Potency was 16.3 µM (active). With `Cc1ccc(NS(=O)(=O)c2cccc(Cl)c2)cc1C`, the Potency entry is “inactive”. Then `O=S1(=O)N=C(Sc2ccc3c(c2)OCCO3)c2ccccc21`, with 3.66 µM (active); and `COc1ccccc1OC1=NS(=O)(=O)c2ccccc21`, with 4.31 µM (active).

In the case of `Cc1ccc(-c2nc3ccc(Cl)cn3c2Nc2ccccc2)o1`, the Potency result was “inactive”. Turning to `CNc1cccc(S(=O)(=O)N2CCN(S(=O)(=O)c3ccc4c(c3)OCCO4)CC2)c1`, the Potency result was “inactive”. As for `Cc1ccc2nc(-c3ccc(C)o3)c(NC3CCCC3)n2c1`, the Potency result was “inactive”. The result for `Cc1ccc(NS(=O)(=O)c2cc3c(cc2/C=C/c2ccccc2)NC(=O)CO3)cc1C` reads “inactive”; that for `O=S(=O)(c1ccc2c(c1)OCCO2)N1CCN(S(=O)(=O)c2c(F)cccc2F)CC1`, “inactive”; that for `COC(=O)c1ccc2c(c1)S(=O)(=O)N=C2Sc1cc(C)ccc1C`, 8.19 µM (active). Then `COc1cc(N2C(=O)c3ccccc3C2=O)c2ncccc2c1`, with “inactive”; and `Cc1ccc(NS(=O)(=O)c2cccc(F)c2)cc1C`, with “inactive”. `Cc1ccc(Nc2c(-c3ccsc3)nc3cccc(C)n23)cc1`: the Potency entry is “inactive”. Consider `Cc1ccc2nc(-c3ccc(C)o3)c(Nc3ccc(Cl)cc3)n2c1`, for which the Potency entry was “inactive”. The result for `COc1ccc(N2C(=O)c3ccccc3C2=O)cc1` reads “inactive”.

As for `Nc1cc(S(=O)(=O)N2CCN(S(=O)(=O)c3ccc4c(c3)OCCO4)CC2)ccn1`, the Potency result is “inactive”. Then `N#Cc1cccc(OC2=NS(=O)(=O)c3ccccc32)c1`, with 4.61 µM (active); and `COc1ccc(OC2=NS(=O)(=O)c3ccccc32)cc1`, with 4.31 µM (active); and `COC(=O)c1ccccc1S(=O)(=O)Nc1cc(=O)c2ccccc2[nH]1`, with “inactive”. The result for `Cc1cc(C)c2[nH]c(C3C(=O)c4ccccc4C3=O)cc(=O)c2c1` reads “inactive”; that for `Cc1ccc(NS(=O)(=O)c2ccc3c(ccn3C)c2)cc1C`, “inactive”. Then `Cc1ccc(NS(=O)(=O)c2cc3c(cc2Cl)CCC(=O)N3)cc1C`, with “inactive”. For the compound `O=C1NS(=O)(=O)c2ccccc21`, the Potency entry is “inactive”.

As for `O=C1c2ccccc2C(=O)N1c1cnc2ccccc2c1`, the Potency result was “inactive”. As to `CC(=O)Nc1cccc(OC2=NS(=O)(=O)c3ccccc32)c1`, the Potency was 2.06 µM (active). For the compound `COc1cccc(N2C(=O)c3ccccc3C2=O)c1`, the Potency entry was “inactive”. As to `CC(=O)Nc1ccc(OC2=NS(=O)(=O)c3ccccc32)cc1`, the Potency is 4.11 µM (active).

Regarding `Cc1nc(-c2ccc(S(=O)(=O)Nc3ccc(C)c(C)c3)s2)cs1`, the Potency entry was “inactive”. Regarding `Cc1ccc(NS(=O)(=O)c2cc3c(cc2-c2ccccc2)NC(=O)CO3)cc1C`, the Potency result is “inactive”. Turning to `Cc1ccc(-c2nc3ccccn3c2Nc2ccc(F)cc2)o1`, the Potency entry is “inactive”. Then `Cc1ccc(NS(=O)(=O)c2ccc(-c3ccccc3)cc2)cc1C`, with “inactive”; and `O=C1c2ccccc2C(=O)N1Cc1ccccc1`, with “inactive”. Then `Cc1ccc(NS(=O)(=O)c2cc3c(cc2Br)NC(=O)CO3)cc1C`, with “inactive”.
